# Reference: ChEMBL document CHEMBL4513216, “Probing the Open Global Health Chemical Diversity Library for Multistage-Active Starting Points for Next-Generation Antimalarials” (ACS Infect Dis, 2020)
# In all, about 69,000 compounds went through this assay and about 8,600 (12%) showed an effect of 50% or more. For the sample, strong results were picked, then their nearest neighbours and some compounds at random.
# Tested on: Plasmodium berghei
# Assay: Screen against P. berghei liver stage (PbLuc), transformed with Luciferase, at 10uM
# Assay type: functional, HepG2
# Conditions: tested at 10 uM
row,SMILES,INHIBITION
1,Cc1ccnc(CC(C)N(C)Cc2ccc3c(c2)OCCO3)c1 (stereo not drawn),8.11%
2,CS(=O)(=O)N1CCC(Oc2ccc(C(=O)N3CCSCC3)cc2Cl)CC1,63.3%
3,Cc1sc(C(=O)NC(C)C)cc1S(=O)(=O)N(C)C,-16.8%
4,CCC(Cn1ccc2[nH]c(=O)c(C#N)cc2c1=O)OC (stereo not drawn),3.82%
5,CCc1noc(CC)c1CNC(=O)Nc1ccc2[nH]nnc2c1,27.2%
6,COc1ncnc(N)c1CNCc1ccccc1-n1cccn1,30.9%
7,CN(Cc1ccco1)[C@@H]1CN(Cc2cccs2)C[C@@H]2CCCO[C@@H]21,31.4%
8,O=C([C@H]1COC[C@H]2CN(c3ncc(F)cn3)C[C@H]21)N1CCOCC1,-0.554%
9,COCCC(=O)Nc1cc(CC(C)(C)C)n[nH]1,-28.6%
10,CCS(=O)(=O)c1ncc(CN2CCN(C)CC2)n1CCc1ccccc1,38.7%
11,CCN(CCn1cccn1)C(=O)CN1C(=O)OC[C@@H]1c1ccccc1,9.63%
12,Cc1ccc2c(n1)N(C)CCN(C(=O)NC1CC1)C2,1.28%
13,Cc1nc(N2CCCC2)ncc1-c1cc(O)n2ncnc2n1,16.8%
14,CNC(=O)C1CCCN(c2nc3c(-c4ccccc4)csc3c(=O)[nH]2)C1 (stereo not drawn),11.6%
15,CCC(CC)C(=O)NCCc1ccn(-c2ccccc2)n1,15.6%
16,O=c1[nH]c2nc(NCC3CCCO3)ncc2c(=O)n1-c1cccc(F)c1 (stereo not drawn),-26.2%
17,Cc1nc2c(c(NC(C)C)n1)CCN(C(=O)CCO)CC2,46.6%
18,CC(C)(C)c1cc(=O)n2c(n1)SCC(C(=O)NCc1ccccn1)C2 (stereo not drawn),29.1%
19,COc1ccc(C[C@H]2CNCC[C@@H]2OCC2CC2)cc1,-51.6%
20,Cn1cccc1C(=O)N1CC2(CCN(C(=O)c3cccnc3)C2)C1,32.1%
21,O=C1CCC2(CCCN(c3ncc(F)cn3)CC2)N1CC1CC1 (stereo not drawn),-57.6%
22,Cc1occc1C(=O)N1CCc2c(COCC3CC3)cncc2C1,27.9%

row,SMILES,INHIBITION
1,CC(C)c1noc(CCNC(=O)NCC2Cc3ccccc3O2)n1 (stereo not drawn),-34.8%
2,Cc1oncc1C(=O)N1CC[C@@H]2[C@@H]1CC(=O)N2Cc1cccnc1,8.66%
3,COc1ccc(Cl)cc1CN(CC(N)=O)C(C)C,-6.04%
4,COc1ccccc1C(C)(C)NC(=O)NCCC(=O)NC1CCCC1,19.7%
5,COCCCNC(=O)NCc1cccn1Cc1ccccc1C,60.7%
6,CC1(Cc2ccc(Cl)cc2)Cc2cc(CCC(=O)O)ccc2O1 (stereo not drawn),-29.4%
7,CCCC(=O)NC1CCCN(c2cncc(Br)c2)C1 (stereo not drawn),55.4%
8,O=C(Cn1ccc2ccccc21)NCc1ccc(C(=O)O)cc1,15.8%
9,CC1(C)[C@@H]2CC=C(CN3CCCn4nc(C(=O)O)cc4C3)[C@H]1C2,65.6%
10,Cn1cc(-c2cc(C(=O)N3CCOCC3)c3ccc(F)cc3n2)cn1,-27.5%
11,COCCC(=O)N1C[C@@H]2CC[C@H]1CN(C1Cc3ccccc3C1)C2,-20.6%
12,CCOCCN1CCCC1CS(N)(=O)=O (stereo not drawn),61.5%
13,COCC(=O)N1CCC2(CC1)COCCN2CCN(C)C,0.547%
14,Nc1nnc(CCCNc2ncnc3c2CCN(C(=O)C2CC2)C3)s1,-45%
15,CC(NC(=O)NCCCN(C(C)C)S(C)(=O)=O)c1ccncc1 (stereo not drawn),-11.4%
16,COc1c(C2CCCN2C(=O)c2ccnc(C)n2)c(C)nn1C (stereo not drawn),3.73%
17,CN(Cc1ccsc1)C(=O)CN1CCCC1Cn1cccn1 (stereo not drawn),63.9%
18,Cc1nc(C(=O)N2CCCC2c2noc(C)n2)c[nH]1 (stereo not drawn),0.914%
19,Cc1n[nH]c(C)c1CNC(=O)N(Cc1ccccc1)CC(C)(C)O,68%
20,CC(C)C(NC(=O)c1cnc(N2CCOCC2)nc1)c1cccs1 (stereo not drawn),38.7%
21,Cc1cc2cc(CNC3CCN(CC(=O)N(C)C)CC3)oc2cc1C,53.9%
22,O=C(c1ccsc1)N1CCC2(CCN2Cc2ccc(F)cc2)C1 (stereo not drawn),-7.7%

row,SMILES,INHIBITION
1,O=C(NC1(c2cccc(F)c2)CCOCC1)c1ccccn1,26.8%
2,CC(C)n1[nH]c(=O)c2c1NC(=O)CSC2C1CCCCC1 (stereo not drawn),62.5%
3,C=c1ncsc1=C1NN=C(C2CCCN2C(=O)CCn2ccc(C)n2)O1 (stereo not drawn),21.95%
4,Cc1cnc(C)c(N2CCC(Cc3ccccc3Cl)(C(=O)O)CC2)n1,13.5%
5,CCCn1ncc(C(=O)N2CCN(C3Cc4ccccc4C3)CC2)c1C,-20.8%
6,FC(F)(F)Oc1cccc(CNCc2ccc(-n3cncn3)nc2)c1,20.9%
7,Cc1cc(C)nc(NC(=O)C(C)Oc2ccc3c(c2)OCO3)n1 (stereo not drawn),48.5%
8,Cc1csc(N2CCCN(C(=O)c3occc3C)CC2)n1,46.2%
9,Cc1noc(C)c1CN1CCC2(COCc3cnc(N(C)C)nc32)C1 (stereo not drawn),1.9%
10,CC(C)CN1CCCC1c1cc[nH]n1 (stereo not drawn),52.7%
11,Cc1nc(CO[C@@H]2CN(Cc3nccs3)[C@@H]3COC[C@@H]32)cs1,-56.3%
12,CCOCCCNC(=O)c1cc(OC)c2ccoc2c1,6.11%
13,Cc1nccc(C(=O)N2CCOC(c3nc(C(C)C)n[nH]3)C2)n1 (stereo not drawn),-65.3%
14,Cc1[nH]/c(=N\C(=O)c2csc(NCC(C)C)n2)sc1C,89.6%
15,CCCNC(=O)CNc1cc(C#N)ccc1OCC,60.5%
16,Cc1ccc(CN2CC[C@H]3C[C@H](C(=O)N4CCCO4)O[C@@H]3C2)o1,38.5%
17,CNC(=O)CSc1cnn(CC(=O)Nc2cccc(Cl)c2C)c(=O)c1Cl,45.7%
18,CNC(=O)[C@H]1C[C@@H]2CCN(Cc3ccc4c(c3)OCO4)C[C@@H]2O1,-9.18%
19,Cc1oc(C(=O)Nc2cccc(Cl)c2C)cc1S(N)(=O)=O,-74.6%
20,Cc1nn(C)cc1S(=O)(=O)NCC(c1ccccc1)N1CCCCCC1 (stereo not drawn),36.7%
21,CC(C)CN1CCC2(C1)CN(c1ncccn1)C2,5.12%
22,CCc1nc2n(n1)CC(NCC(=O)Nc1oc(C)c(C)c1C#N)CC2 (stereo not drawn),-13.5%

row,SMILES,INHIBITION
1,O=C(c1cnc(C2CC2)s1)N1CCCC1Cn1cccn1 (stereo not drawn),8.64%
2,Cc1c(CN2C[C@H](O)[C@@H](N3CCOCC3)C2)[nH]c2ccc(F)cc12,63.1%
3,CCCN1CCc2[nH]nc(C(=O)N3CCNC(=O)C3)c2C1,-9.42%
4,CCc1ccc(CCC(=O)NCc2nnc[nH]2)cc1,24.5%
5,OC(CN(Cc1ccccc1)Cc1ccon1)c1cccs1 (stereo not drawn),70.1%
6,Cc1nn(C)c(Oc2cccc(F)c2)c1NC(=O)C1CCCO1 (stereo not drawn),29.8%
7,COc1ccc(F)cc1CN1CCCC(c2cc(C(N)=O)[nH]n2)C1 (stereo not drawn),-2.42%
8,CCN(Cc1ccccc1)C(=O)CN1CCCCC1Cn1cncn1 (stereo not drawn),38.5%
9,CN(C)c1ncccc1CNC(=O)N1CCCC1CN1CCCC1 (stereo not drawn),57.8%
10,Cc1[nH]ncc1C(=O)NCC1CCC2(CC1)OCCO2,32%
11,O=C(Cc1ccccc1)N1CCn2cc(Cn3cncn3)nc2C1,-28.7%
12,CN(C(=O)CN1CCCC1Cc1ccccc1)c1ccccc1 (stereo not drawn),68%
13,O=C1CC2(CCSC2)C(=O)N1Cc1ncc(-c2cccc(F)c2)o1 (stereo not drawn),-26.8%
14,Cc1ccccc1OCC(O)C(=O)N1CCC2(CC1)CN(C)C(=O)O2 (stereo not drawn),39.6%
15,COc1cc(OC)cc(C(=O)NCCCNc2ncccn2)c1,-14.1%
16,Cc1nccn1CCN(C)C(=O)C1CCCN(C2CCOCC2)C1 (stereo not drawn),34.1%
17,CSc1ccccc1C(=O)Nc1ccc(OC2CCN(C)CC2)cc1,11.8%
18,CCCN1CCC(Nc2cc(-c3ccccc3)ccc2OC)CC1,78.9%
19,CC(=O)N1CCOCC2(C1)CN(S(C)(=O)=O)CCO2 (stereo not drawn),18.7%
20,Cc1ccccc1-n1ncc(C(C)N)c1C (stereo not drawn),58.4%
21,Cc1cccc(Oc2ccccc2CNC(=O)C2CCNC(=O)C2)c1 (stereo not drawn),-33.7%
22,CC(C)Nc1ncccc1C(=O)NCc1ccnn1C,43%

row,SMILES,INHIBITION
1,Cc1cc2n(n1)CC(CNCc1ccc(N3CCOCC3)nc1)CN2 (stereo not drawn),-2.143%
2,CCc1[nH]nc(NC(=O)c2cc[nH]n2)c1C,0.342%
3,O=C(c1ccc(-n2cccn2)nc1)N1CCCC(n2cccn2)C1 (stereo not drawn),26.45%
4,Cc1csc(NC(=O)c2ccc(NC(=O)N3CCOCC3)cc2)n1,-37.4%
5,CN1CCN(S(=O)(=O)c2ccc(Sc3nccn3C)nc2)CC1,46.1%
6,COc1cc(CN[C@@H]2COC[C@H]2Cc2cc(C)no2)cc(OC)c1,40%
7,CC(C)Sc1ccc(C(C)Nc2nc3c(cnn3C)c(=O)[nH]2)cc1 (stereo not drawn),76.8%
8,COCCN1CCN(Cc2ccc(F)c(C)c2)[C@H]2CS(=O)(=O)C[C@H]21,28.5%
9,Cc1c(S(=O)(=O)N2CCCCC2c2nnc(-c3cccs3)o2)cnn1C (stereo not drawn),-11.28%
10,CN(C)C(=O)N1CC2(CCN(CC3CC3)CC2)c2cc(F)ccc21,-13.4%
11,CCCc1nc(N2CCCCC2)c2c(n1)c(C)nn2CC,11.7%
12,COCc1nc(-c2ccnc(N3CCNCC3)n2)no1,38.3%
13,CCCNC(=O)CSCc1ccc(S(=O)(=O)N(C)C)o1,53.7%
14,O=C(c1cc(C2CC2)no1)N1C[C@@H]2CC[C@H]1CN(Cc1ccccn1)C2,5.87%
15,COCC1CN(Cc2ccoc2)Cc2cn(CC3CCCC3)nc21 (stereo not drawn),34.6%
16,CCOc1cc2c(cc1CNC(Cc1cccs1)c1nccs1)OCO2 (stereo not drawn),52%
17,CNC(=O)N1C[C@@H]2C[C@H](C(=O)Nc3ccccc3)[C@H](C1)O2,62%
18,Cc1ccc2cc(C3(O)CCN(C)CC3)ccc2n1,-12.1%
19,COc1cc2c(c(OC)c1OC)CCN(CCn1cncn1)CC2,52.6%
20,Cc1cc(N(C)C)nc(C2COCCN2Cc2csc(C)n2)n1 (stereo not drawn),39.3%
